Experimental data reported in PubChem BioAssay AID1159580 (chemical genetic matrix, 2015).
Out of some 5,500 compounds screened, about 2,000 (36%) were called active. Inconclusive results (about 18%) are left out. Rule as the data show it: active = normalized growth mostly below about 0.91 (no sharp cut-off); inconclusive = no clear call, values can overlap the other calls; inactive = mostly above about 0.92. The list shows a part of the results.

Assay: chemical genetic growth profiling, strain panel (AID 1159580);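 also: tested at 20 µM; growth read once vehicle control cultures reached saturation at 30 °C; 1 = growth at the plate median or of vehicle wells; lower values mean less growth of the strain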
Conditions: growth OD

Measured: normalized growth

O=C1C(Cl)=C(Cl)C(=O)C(Cl)=C1Cl
active: S. cerevisiae deletion strains, locus YKL009W, strain mrt4, active compounds read low 1.17 [resistant] | S. cerevisiae deletion strains, locus YKL068W, active compounds read low 0.12 | S. cerevisiae deletion strains, locus YKL085W, strain MDH1 (second series), active compounds read low 0.0519 | S. cerevisiae deletion strains, locus YKL085W, strain MDH1, active compounds read low 0.0519 | S. cerevisiae deletion strains, locus YKL160W, strain elf1, active compounds read low 0.901 | S. cerevisiae deletion strains, locus YKL190W, strain CNB1, active compounds read low 0.629 | S. cerevisiae deletion strains, locus YKR001C, strain vps1, active compounds read low 0.094 | S. cerevisiae deletion strains, locus YLR027C, strain aat2, active compounds read low 0.899 | S. cerevisiae deletion strains, locus YLR039C, strain RIC1, active compounds read low 0.275 | S. cerevisiae deletion strains, locus YLR102C, strain apc9, active compounds read low 0.254 | S. cerevisiae deletion strains, locus YLR113W, strain HOG1, active compounds read low 0.145 | S. cerevisiae deletion strains, locus YLR221C, strain rsa3, active compounds read low 0.855 | S. cerevisiae deletion strains, locus YLR262C, strain YPT6 (second series), active compounds read low 0.703 | S. cerevisiae deletion strains, locus YLR262C, strain YPT6, active compounds read low 0.168 | S. cerevisiae deletion strains, locus YLR268W, strain sec22, active compounds read low 0.256 | S. cerevisiae deletion strains, locus YLR330W, strain CHS5, active compounds read low 0.129 | S. cerevisiae deletion strains, locus YLR342W, strain FKS1 (second series), active compounds read low 0.243 | S. cerevisiae deletion strains, locus YLR371W, strain rom2, active compounds read low 0.151 | S. cerevisiae deletion strains, locus YLR418C, strain cdc73, active compounds read low 0.292 | S. cerevisiae deletion strains, locus YML016C, strain PPZ1, active compounds read low 0.776 | S. cerevisiae deletion strains, locus YML120C, strain ndi1, active compounds read low 0.9 | S. cerevisiae deletion strains, locus YML124C, strain tub3, active compounds read low 0.708 | S. cerevisiae deletion strains, locus YMR078C, strain ctf18, active compounds read low 0.551 | S. cerevisiae deletion strains, locus YMR125W, strain sto1, active compounds read low 0.792 | S. cerevisiae deletion strains, locus YMR223W, strain ubp8, active compounds read low 0.182 | S. cerevisiae deletion strains, locus YMR263W, strain SAP30, active compounds read low 0.794 | S. cerevisiae deletion strains, locus YMR307W, strain GAS1, active compounds read low 0.112 | S. cerevisiae deletion strains, locus YNL067W, strain RPL9B, active compounds read low 0.63 | S. cerevisiae deletion strains, locus YNL071W, strain lat1, active compounds read low 0.824 | S. cerevisiae deletion strains, locus YNL128W, strain TEP1, active compounds read low 0.341 | S. cerevisiae deletion strains, locus YNL153C, strain GIM3, active compounds read low 0.814 | S. cerevisiae deletion strains, locus YNL183C, strain NPR1, active compounds read low 0.0843 | S. cerevisiae deletion strains, locus YNL209W, strain ssb2, active compounds read low 0.888 | S. cerevisiae deletion strains, locus YNL233W, strain BNI4, active compounds read low 0.17 | S. cerevisiae deletion strains, locus YNL248C, strain rpa49, active compounds read low 0.884 | S. cerevisiae deletion strains, locus YNL250W, strain rad50, active compounds read low 0.0728 | S. cerevisiae deletion strains, locus YNL271C, strain bni1, active compounds read low 0.0654 | S. cerevisiae deletion strains, locus YNL298W, strain CLA4, active compounds read low 0.0642 | S. cerevisiae deletion strains, locus YNL307C, strain MCK1, active compounds read low 0.206 | S. cerevisiae deletion strains, locus YNL322C, strain KRE1, active compounds read low 0.849 | S. cerevisiae deletion strains, locus YNR052C, strain pop2, active compounds read low 0.911 | S. cerevisiae deletion strains, locus YOL006C, strain TOP1, active compounds read low 0.357 | S. cerevisiae deletion strains, locus YOR061W, strain CKA2, active compounds read low 0.617 | S. cerevisiae deletion strains, locus YOR069W, strain VPS5, active compounds read low 0.577 | S. cerevisiae deletion strains, locus YOR070C, strain gyp1, active compounds read low 0.917 | S. cerevisiae deletion strains, locus YOR083W, strain WHI5, active compounds read low 0.871 | S. cerevisiae deletion strains, locus YOR106W, strain vam3, active compounds read low 0.856 | S. cerevisiae deletion strains, locus YOR136W, strain idh2, active compounds read low 0.307 | S. cerevisiae deletion strains, locus YOR184W, strain ser1, active compounds read low 0.195 | S. cerevisiae deletion strains, locus YOR231W, strain MKK1, active compounds read low 0.124 | S. cerevisiae deletion strains, locus YOR316C, strain cot1, active compounds read low 0.677 | S. cerevisiae deletion strains, locus YPL051W, strain arl3, active compounds read low 0.841 | S. cerevisiae deletion strains, locus YPL055C, strain LGE1, active compounds read low 0.408 | S. cerevisiae deletion strains, locus YPL106C, strain sse1, active compounds read low 0.838 | S. cerevisiae deletion strains, locus YPL256C, strain CLN2, active compounds read low 0.132 | S. cerevisiae deletion strains, locus YPR119W, strain clb2, active compounds read low 0.444 | S. cerevisiae deletion strains, locus YPR141C, strain kar3, active compounds read low 0.11 | S. cerevisiae deletion strains, locus YPR163C, strain tif3, active compounds read low 0.321 | S. cerevisiae deletion strains, locus YPR167C, strain met16, active compounds read low 0.176 | S. cerevisiae deletion strains, strain wtn01, active compounds read low 0.32 | S. cerevisiae strains, strain wild type, active compounds read low 0.423
inactive: S. cerevisiae deletion strains, locus YKR026C, strain gcn3, active compounds read low 0.987 | S. cerevisiae deletion strains, locus YKR091W, strain srl3, active compounds read low 0.99 | S. cerevisiae deletion strains, locus YLL001W, strain dnm1, active compounds read low 0.958 | S. cerevisiae deletion strains, locus YLL026W, active compounds read low 0.98 | S. cerevisiae deletion strains, locus YLL041C, strain sdh2, active compounds read low 0.988 | S. cerevisiae deletion strains, locus YLR058C, strain SHM2, active compounds read low 0.966 | S. cerevisiae deletion strains, locus YLR258W, strain gsy2, active compounds read low 0.978 | S. cerevisiae deletion strains, locus YLR320W, strain mms22, active compounds read low 0.92 | S. cerevisiae deletion strains, locus YLR342W, strain FKS1, active compounds read low 0.935 | S. cerevisiae deletion strains, locus YLR357W, strain rsc2, active compounds read low 0.86 | S. cerevisiae deletion strains, locus YLR370C, strain arc18, active compounds read low 0.919 | S. cerevisiae deletion strains, locus YLR384C, strain iki3, active compounds read low 0.966 | S. cerevisiae deletion strains, locus YML032C, strain rad52, active compounds read low 0.912 | S. cerevisiae deletion strains, locus YMR058W, strain fet3, active compounds read low 0.909 | S. cerevisiae deletion strains, locus YMR129W, active compounds read low 0.957 | S. cerevisiae deletion strains, locus YMR205C, strain PFK2, active compounds read low 0.932 | S. cerevisiae deletion strains, locus YMR231W, strain pep5, active compounds read low 0.971 | S. cerevisiae deletion strains, locus YNL322C, strain KRE1 (second series), active compounds read low 0.924 | S. cerevisiae deletion strains, locus YNR049C, strain mso1, active compounds read low 0.989 | S. cerevisiae deletion strains, locus YOL012C, strain htz1 0.457 | S. cerevisiae deletion strains, locus YOL147C, strain pex11, active compounds read low 0.986 | S. cerevisiae deletion strains, locus YOR001W, strain rrp6, active compounds read low 0.915 | S. cerevisiae deletion strains, locus YOR080W, strain dia2, active compounds read low 0.98 | S. cerevisiae deletion strains, locus YOR144C, strain elg1, active compounds read low 0.985 | S. cerevisiae deletion strains, locus YOR265W, strain rbl2, active compounds read low 0.959 | S. cerevisiae deletion strains, locus YOR270C, strain vph1, active compounds read low 0.977 | S. cerevisiae deletion strains, locus YOR290C, strain snf2, active compounds read low 0.941 | S. cerevisiae deletion strains, locus YPL078C, strain atp4, active compounds read low 0.964 | S. cerevisiae deletion strains, locus YPL240C, strain hsp82, active compounds read low 0.979 | S. cerevisiae deletion strains, locus YPL241C, strain CIN2, active compounds read low 0.995
